Laboratory results as given in PubChem BioAssay AID1619 (SRMLSC, 2009).
The whole screen tested about 220,000 compounds, of which about 830 (0.38%) were called active.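 Rule for the calls: active = compound inhibiting the enzyme by more than half at any dose during confirmatory dose-response retesting; inconclusive = strong single-dose inhibitors picked by rank but not retested; inactive = the rest.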 These entries were drawn from the full list. Results with a measured potency or affinity are listed apart.

target: Leucine aminopeptidase (Plasmodium falciparum (isolate 3D7)) (UniProt Q8IL11); test: P. falciparum M17LAP inhibitors, primary screen, biochemical, fluorogenic H-Leu-NHMec substrate, 1536-well (AID 1619); conditions: recombinant M17LAP, H-Leu-NHMec fluorogenic kinetic assay; at 30 µM; hits give high values;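 note: plate controls were full reaction with DMSO carrier for no effect and no enzyme background for full effect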
Sequence (Q8IL11 whole entry, looked up): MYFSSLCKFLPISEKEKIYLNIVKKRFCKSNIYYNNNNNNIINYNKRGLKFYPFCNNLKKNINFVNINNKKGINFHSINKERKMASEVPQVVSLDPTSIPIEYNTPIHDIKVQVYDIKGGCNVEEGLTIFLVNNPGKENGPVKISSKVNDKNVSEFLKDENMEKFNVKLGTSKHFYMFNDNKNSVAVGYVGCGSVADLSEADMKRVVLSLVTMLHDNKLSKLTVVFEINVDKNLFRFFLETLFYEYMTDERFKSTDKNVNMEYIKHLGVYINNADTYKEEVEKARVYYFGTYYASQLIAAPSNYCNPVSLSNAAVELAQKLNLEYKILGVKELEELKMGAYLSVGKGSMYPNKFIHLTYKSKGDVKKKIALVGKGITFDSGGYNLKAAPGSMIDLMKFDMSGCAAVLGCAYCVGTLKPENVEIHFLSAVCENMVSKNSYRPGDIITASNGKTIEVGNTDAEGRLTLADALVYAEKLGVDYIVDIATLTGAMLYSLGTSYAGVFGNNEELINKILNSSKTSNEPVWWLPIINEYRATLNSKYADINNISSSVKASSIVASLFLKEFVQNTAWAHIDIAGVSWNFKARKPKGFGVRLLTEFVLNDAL

inhibition, inactive:
O=C(Nc1ccc(F)cc1F)N1CCC(c2nc3ccccc3o2)CC1 2.14%, CCOCCCn1c(=S)[nH]c2cc(C(=O)NCC(OC)OC)ccc2c1=O 1.45%, Cc1cc(OCC(=O)N2CCOCC2)ccc1NC(=O)C1CCCCC1 5.24%, O=C(OCC(=O)N1CCN(C(=O)c2ccco2)CC1)c1ccccc1OCc1ccccc1 7.24%, NC(=O)COC(=O)c1ccccc1OCc1ccccc1 13.1%, CC(c1ccccc1)n1c(-c2cccs2)nc2c(c(=O)c3ccccc3n2C)c1=O (stereo not given) 7.83%, CCOc1ccc(C(C(=O)Nc2ccc(F)cc2)N(C(=O)Cn2nnc3ccccc32)C2CC2)cc1 (stereo not given) 6.8%, O=C(CN1C(=O)NC2(CCCCC2)C1=O)Nc1ccc(N2CCOCC2)cc1 29.2%, CC1CCC2(CC1)NC(=O)N(CC(=O)NC(=O)Nc1ccc3c(c1)OCCO3)C2=O (stereo not given) 2.34%, CC1CCCCN1CC(=O)Nc1ccc(N2CCCCCC2)cc1 (stereo not given) 37.6%, CC1CCCCC12NC(=O)N(CC(=O)Nc1ccc(N3CCOCC3)cc1)C2=O (stereo not given) 22%, CC1CCC2(CC1)NC(=O)N(CC(=O)Nc1ccc3c(c1)CCC3)C2=O (stereo not given) -3.16%, O=C(CCN1C(=O)C2C3C=CC(C3)C2C1=O)Nc1ccc2c(c1)OCO2 (stereo not given) -8.11%, O=C(CN1C(=O)C2C3C=CC(C3)C2C1=O)Nc1ccc(F)cc1 (stereo not given) -2.69%, O=C(CN1CCCCC1)Nc1ccc(N2CCCCCC2)cc1 43.3%, Cc1cccn2cc(CCNS(=O)(=O)c3cccc([N+](=O)[O-])c3)nc12 -1.3%, COCCn1c(N)c(N(Cc2ccccc2)C(=O)c2ccc(C#N)cc2)c(=O)[nH]c1=O 1.64%, Cc1nn(C)c(Cl)c1C(=O)NC(C(=O)O)c1ccccc1 (stereo not given) -0.49%, O=C(O)CSc1nc2ccccc2n1-c1ccccc1 6.57%, C/C=C/Cn1c(Br)nc2c1c(=O)[nH]c(=O)n2C 6.95%, O=C1c2ccccc2-c2cccc(C(=O)N3CCN(C(=O)c4ccccc4)CC3)c21 2.37%, CC1=C(C(=O)N2CCOCC2)C(c2ccc(Br)cc2)NC(=S)N1c1ccccc1 (stereo not given) 1.22%, Nc1nonc1C(=Nc1ccc(Br)cc1)NO -2.77%, COc1ccc(NC(=S)N(Cc2ccc(C)cc2)Cc2ccccn2)cc1 4.2%, COc1ccc(-c2cc(C(F)(F)F)n3nc(C(=O)O)nc3n2)cc1 42.7%
